Assay outcomes from PubChem BioAssay.
An excerpt weighted towards active compounds, which were near 11% of everything screened.
IMPase cell inh: qHTS Assay for Identifying the Cell-Membrane Permeable IMPase Inhibitors; inhibition (IP1 accumulation), % at 46.1 µM; CHO-M1 cells, IP1 accumulation, HTRF TR-FRET ratio; 120,000 tested, under 10 active; AID 901, 2007; active means well fitted curve in the direction sought with a large enough effect in the signal ratio, not every such curve was filed as active; inconclusive means small, poorly fitted or top-dose-only effect, or a change in a side signal; inactive means no such curve, though single readings can be large or run the other way; the % refers to the signal ratio;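 further: cells stimulated with carbachol in lithium chloride buffer; plate controls were DMSO basal wells for no effect and reference inhibitor wells for full effect; higher means more IMPase inhibition seen as more IP1 and lower FRET ratio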
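CHO-M1 cells (CHO stably expressing M1 receptor), compound up to 46 uM final, stimulated with carbachol (50 uM as added) in buffer with 50mM LiCl, pH 7.4, 30 min at 37C. Cytosolic IP1 read by TR-FRET; AC50 from Hill fits.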
PNC inhibitor: High Content Assay for Compounds that inhibit the Assembly of the Perinucleolar Compartment; PC3M PTB-GFP, PNC prevalence imaging, 16 h; active compounds read low; activity change (PNC), negative = inhibition, % at 10 µM; 140,000 compounds, 3.1% hits; AID 2417, 2010;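 active means readout at or below -70, meaning at least 70% loss of cells showing the perinucleolar compartment, a nuclear body marking cancer cells; inconclusive means readout between -30 and a set limit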;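 further: plate controls were DMSO wells for no effect and camptothecin positive control wells for full effect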
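Compounds are pinned in duplicate onto adhered PC3M cells stably expressing GFP-tagged PTB and incubated 16 h at 37 C. Cells are then fixed, nuclei stained with Hoechst, and PNC-positive cells counted.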
ALDH1A1 block: qHTS Assay for Inhibitors of Aldehyde Dehydrogenase 1 (ALDH1A1) | 220,000 compounds, 7.3% hits | Potency, µM (highest dose often 75.3 µM), without a hit: at the top dose activity, negative = inhibition, actives largely listed as inhibitors | Purified ALDH1A1, NADH fluorescence, propionaldehyde substrate | Aldehyde dehydrogenase 1A1 (Homo sapiens), P00352;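 further: potency means the concentration at half of the fitted maximal effect; plate controls were no enzyme wells and a reference inhibitor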
IMPase Li inh: qHTS Assay for Identifying the Cell-Membrane Permeable IMPase Inhibitors: Potentiation with Lithium; CHO-M1 cells, IP1 TR-FRET (IP-One), carbachol + lithium; Potency, µM (doses to about 59.4 µM), without a hit: at the highest dose activity, negative = IMPase inhibition, hits mostly inhibitors; 210,000 compounds, 0.35% hits; AID 1457, 2008; active means well fitted curve in the direction sought with a large enough effect; inconclusive means small, poorly fitted or top-dose-only effect, or another doubt; inactive means no such curve, though single readings can be large; an effect the other way counts as inactive or inconclusive;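 further: IP1 builds up when IMPase is blocked and the TR-FRET signal falls; potency means the concentration at half of the fitted maximal effect; plate controls were basal vehicle for no effect and high inhibitor control for full effect; nearly all actives have a fitted effect of over 50% in size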
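Steps: plate 2000 CHO-M1 cells per well and culture 16–30 h; add compound and lithium; incubate 30 min, 37C; add d2-IP1 tracer and Eu cryptate anti-IP1 antibody in lysis buffer; read after 10 min at room temperature.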
HPGD inh: qHTS Assay for Inhibitors of HPGD (15-Hydroxyprostaglandin Dehydrogenase); AID 894, 2007; purified HPGD, NADH fluorescence kinetic, PGE2 substrate; 150,000 compounds, 4.3% hits; Potency, µM, for inactives: top-dose activity change, negative = inhibition, most hits filed as inhibitors; further: potency means the concentration at half of the fitted maximal effect
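NADH formation kinetics: reaction with 30 uM PGE2 and 1 mM NAD+ (final), 20 nM enzyme, Tris-HCl pH 8 with Tween 20, after 15 min compound preincubation at room temperature. Fluorescence change, last versus first of five reads.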
12-hLO inh: qHTS Assay for Inhibitors of 12-hLO (12-human lipoxygenase) | Polyunsaturated fatty acid lipoxygenase ALOX12 (Homo sapiens), P18054 | purified 12-hLO, xylenol orange hydroperoxide absorbance | Potency, µM (highest dose often 57.1 µM), inactives show top-dose activity change, negative = inhibition, hits mostly inhibitors | 150,000 compounds, 0.12% hits; active means well fitted curve in the direction sought with a large enough effect; inconclusive means small, poorly fitted or top-dose-only effect, or another doubt; inactive means no such curve, though single readings can be large; an effect the other way counts as inactive or inconclusive; further: potency means the concentration at half of the fitted maximal effect; nearly all actives have a fitted effect of over 55% in size
Target sequence (P18054 whole entry, looked up): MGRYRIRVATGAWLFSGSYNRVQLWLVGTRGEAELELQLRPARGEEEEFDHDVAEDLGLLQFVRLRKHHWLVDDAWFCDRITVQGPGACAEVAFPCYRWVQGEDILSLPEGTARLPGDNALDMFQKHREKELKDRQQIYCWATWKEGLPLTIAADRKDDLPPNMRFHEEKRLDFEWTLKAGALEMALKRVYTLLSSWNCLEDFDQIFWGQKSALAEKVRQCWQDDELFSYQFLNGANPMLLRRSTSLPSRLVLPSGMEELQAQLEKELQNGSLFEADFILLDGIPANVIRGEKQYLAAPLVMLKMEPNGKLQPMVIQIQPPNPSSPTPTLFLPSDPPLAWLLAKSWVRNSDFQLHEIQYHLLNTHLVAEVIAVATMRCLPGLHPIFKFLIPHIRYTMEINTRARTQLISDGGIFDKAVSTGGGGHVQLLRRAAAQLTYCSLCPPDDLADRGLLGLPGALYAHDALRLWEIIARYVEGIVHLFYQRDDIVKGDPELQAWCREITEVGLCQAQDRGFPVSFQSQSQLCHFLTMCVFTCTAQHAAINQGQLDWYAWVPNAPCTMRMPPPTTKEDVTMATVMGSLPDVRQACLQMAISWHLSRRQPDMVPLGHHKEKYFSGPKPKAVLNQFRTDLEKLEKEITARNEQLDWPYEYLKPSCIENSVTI
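Purified human 12hLO (150 nM), preincubated 15 min with compound, then 40 uM arachidonic acid for 30 min, room temperature, Hepes pH 7.0 with 0.01% Triton X-100. Hydroperoxide detected by ferrous iron/xylenol orange; 573/405 nm absorbance ratio gives reaction progress.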
* = called active by the depositor; u = inconclusive; x = no result given; [ ] = dose if it differs, or a comment. Unless noted, the call rests on the fitted dose curve; in most records, active means well fitted inhibition curve with a large enough effect (not every such curve was filed as active); inconclusive means small, poorly fitted or top-dose-only effect, or another doubt; inactive means no such curve, though single readings can be large or run the other way. Unless noted, on the % scale 0 is the no-effect control and ±100 the full control effect.

SMILES | IMPase cell inh | PNC inhibitor | ALDH1A1 block | IMPase Li inh | HPGD inh | 12-hLO inh
COC(=O)c1ccccc1C(=O)N1CCCC(CCC(=O)NCc2ccc(F)c(F)c2)C1 (configuration not stated) | x | x | u | 6% | x | x
O=C(CSc1nnc(-c2cccnc2)n1Cc1ccco1)c1ccc(Br)cc1 | 1 | u | -19% | 3%[38.3 µM] | 28µM* | -5%
COc1cccc(-c2nc(S(=O)(=O)c3ccccc3)c(NCc3ccccc3)o2)c1 | -2 | x | x | x | x | x
COc1cccc(-c2nc(SCC(=O)Nc3ccc4c(c3)OCCO4)c(-c3ccc(C)cc3)[nH]2)c1 | 8 | x | x | x | x | x
N#CC(C(=O)c1ccccc1)=C1SCCS1 | x | x | 14µM* | x | x | x
CCOC(=O)[C@]1(C(NC(=O)OC)c2cccc(C)c2)CCCC1=O (some centres not stated) | x | x | 7%[13.5 µM] | x | x | x
Cc1ccc(-c2nnc(SCC(=O)N3CCN(c4ccccc4)CC3)o2)cc1 | -5 | u | -2% | 11µM* | -4% | -5%
O=[N+]([O-])c1cccc(NC(=S)NCc2ccncc2)c1 | x | x | 9.5µM* | -2% | x | x
Cc1ccccc1C(=O)Nc1ccc2c(c1)OCO2 | 12 | u | -5% | -18%[38.3 µM] | 18µM* | -10%
COc1cccc(Cn2c(=O)c(C)nc3cnc(Nc4ccccc4)nc32)c1 | x | x | -4% | 12% | x | x
COc1cc(CCC(=O)OCC(=O)Nc2cccc(S(=O)(=O)N(C)C)c2)cc(OC)c1OC | x | u | -9% | -9% | -2% | 2%
O=C(N/N=C/c1ccc[nH]1)c1cc(-c2cccs2)nc2ccccc12 | x | x | 16µM* | 7% | x | x
O=C(OCC1OC2C(Oc3nc(=O)ccn32)C1O)c1ccccc1 (configuration not stated) | -5 | u | u | 10%[38.3 µM] | -14% | -3%
Fc1ccc([C@H]2CCNC[C@H]2COc2ccc3c(c2)OCO3)cc1 | 14 | x | u | 29% | -4% | -8%
NC(CSCSCC(N)C(=O)O)C(=O)O (configuration not stated) | x | x | 3% | 1% | -1% | 3%
Cc1c(-c2ccccc2)oc2c(C(=O)N3CCN(c4ccc([N+](=O)[O-])cc4)CC3)cccc2c1=O | 7 | 8 | 3.5µM* | 14% | -18% | -3%
Cc1ccc(NC(=O)c2c(NC(=O)C(F)(F)F)sc3c2CCCCC3)cc1 | -1 | x | x | x | x | x
